Bioassay records as filed in PubChem.
p53 reactivation: qHTS assay for re-activators of p53 using a Luc reporter. H1299 p53-A138V BP100-luciferase reporter, luminescence, 24 h. Potency, µM (doses to about 92.2 µM), usual class: activators. 320,000 compounds, 0.063% hits; further: nearly all actives have a fitted effect of over 45% in size
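H1299 (p53-null), stable ts p53-A138V + BP100-Luc; 1000 cells/well, Opti-MEM/10% FBS; cpd 4 pt, 1:5; 24 h, 37 deg C, 5% CO2; detection reagent 10 min RT; luminescence.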
GLP-1R agonist: qHTS of GLP-1 Receptor Agonists. 380,000 compounds, 0.007% hits. Glucagon-like peptide 1 receptor (Homo sapiens), P43220. HEK293 GLP-1R CRE-luciferase, luminescence, 4-6 h; cells express a hypersensitive GLP-1R form. Potency, µM (doses to about 45.6 µM), actives largely listed as activators
Target sequence (P43220 whole entry, looked up): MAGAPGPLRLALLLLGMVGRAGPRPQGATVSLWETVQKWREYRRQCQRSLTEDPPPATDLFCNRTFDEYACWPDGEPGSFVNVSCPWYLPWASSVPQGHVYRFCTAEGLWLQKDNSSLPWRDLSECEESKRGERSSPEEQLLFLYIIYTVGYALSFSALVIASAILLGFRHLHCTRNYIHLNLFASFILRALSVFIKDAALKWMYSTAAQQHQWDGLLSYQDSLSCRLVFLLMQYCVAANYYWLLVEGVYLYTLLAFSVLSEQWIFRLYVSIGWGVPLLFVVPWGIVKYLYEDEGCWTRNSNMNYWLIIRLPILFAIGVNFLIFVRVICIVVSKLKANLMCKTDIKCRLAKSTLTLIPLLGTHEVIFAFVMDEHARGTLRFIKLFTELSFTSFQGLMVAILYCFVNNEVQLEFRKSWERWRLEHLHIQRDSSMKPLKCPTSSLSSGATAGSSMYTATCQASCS
ClpP mod: qHTS Assay for Activators of ClpP | ATP-dependent Clp protease proteolytic subunit (Bacillus subtilis (strain 168)), P80244 | purified B. subtilis ClpP, FRET peptide cleavage, 20 min | Potency, µM (doses to about 57.5 µM) | 340,000 compounds, 1.9% hits; active means well fitted falling curve with a large enough effect; inconclusive means small, poorly fitted or top-dose-only effect; inactive means no such curve, though single readings can be large or run the other way; further: the source files actives as falling curves though it sought activators and does not explain the sign; nearly all actives have a fitted effect of over 65% in size
Target sequence (P80244 whole entry, looked up): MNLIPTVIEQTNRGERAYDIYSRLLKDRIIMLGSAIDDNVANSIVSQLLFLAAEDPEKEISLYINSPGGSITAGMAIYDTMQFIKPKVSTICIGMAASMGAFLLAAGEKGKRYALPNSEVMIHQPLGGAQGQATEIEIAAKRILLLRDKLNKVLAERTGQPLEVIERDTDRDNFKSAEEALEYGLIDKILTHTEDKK
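Buffer: 100 mM Tris/HCl pH8, 100 mM KCl, 0.05% low protease BSA, 2.5% glycerol, 0.01% Tween-20. ClpP 10 microg/mL final; 20 min RT; delta FRET normalized to ADEP and DMSO controls.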
GLP1R cytotox: qHTS of GLP-1 Receptor Inverse Agonists: Cytotox Screen; HEK293 cAMP-luciferase reporter cells, luminescence, 24 h; AID 624418, 2012; 410,000 compounds, 0.13% hits; Potency, µM (doses to about 38.3 µM), usual class: inhibitors;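 further: loss of luciferase light is scored as toxicity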
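Here, cytotoxicity is scored as loss of luminescence. The MLSMR collection was tested on cells seeded in medium containing 10% Nu serum, with a 24 hr compound exposure preceded by 12 hours of culture.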
LDHA block: qHTS assay for inhibitors of human lactate dehydrogenase | AID 1347041, 2019 | purified LDHA, NADH/diaphorase-resazurin fluorescence; stronger effect = lower value | activity change, % (values are at about 110 or 230 µM) | 480,000 compounds, 0.15% hits; in the data active means activity change below about -30%; inconclusive means mostly about -25% to -30%
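Remaining NADH was detected by diaphorase (0.133 mg/mL) converting 37 µM resazurin to fluorescent resorufin, read at 0 and 20 minutes. The preceding 5-minute room-temperature reaction used 2 nM LDHA, 0.2 mM sodium pyruvate and 0.06 mM NADH at pH 7.4.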
GLP1R inv ag: qHTS of GLP-1 Receptor Inverse Agonists (Inhibition Mode); Glucagon-like peptide 1 receptor (Homo sapiens), P43220; HEK293 GLP-1R CRE-luciferase, luminescence, 24 h; GLP-1R form is constitutively active; Potency, µM (titrated, usually from 38.3 µM), hits mostly inhibitors; 410,000 compounds, 1.6% hits; AID 624417, 2012; further: nearly all actives have a fitted effect of over 55% in size
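Cells are plated, allowed 12 hours at 37 deg C, then treated with compounds for 24 hr before luciferase detection reagent is added and luminescence is read after 12 min at room temperature. The HEK293 line carries constitutively active GLP-1R with a cAMP-responsive reporter.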
Numbers stand for hits; – = inactive; ? = inconclusive; · = not tested or not shown; ! = repeats disagree; [ ] = remark or other dose. Most compounds without a hit are left out; they make up all but 2.9% or so of the library. Unless noted, the call rests on the fitted dose curve; in most records, active means well fitted curve in the direction sought with a large enough effect; inconclusive means small, poorly fitted or top-dose-only effect, or another doubt; inactive means no such curve, though single readings can be large; an effect the other way counts as inactive or inconclusive.

SMILES	p53 reactivation	GLP-1R agonist	ClpP mod	GLP1R cytotox	LDHA block	GLP1R inv ag
O=C(NCCCN1CCOCC1)c1ccc(Sc2ccccc2Cl)c([N+](=O)[O-])c1	–	–	–	–	–	3.5µM
CCOc1ncccc1C(=O)Nc1cc(S(=O)(=O)N2CCCCC2)ccc1Cl	–	–	32µM	–	–	–
CC(C)CCOCC(=O)Oc1ccccc1C(=O)O	–	–	28µM	–	–	–
CCOC(=O)Cn1c(=O)n(C2CCCC2)c(=O)c2ccccc21	–	–	–	–	–	?
COc1ccc(OC)c(NC(=O)COC(=O)C2CCC2)c1	?	–	–	–	–	–
CC(=NCCc1c(C)[nH]c2ccc(OCc3ccccc3)cc12)C1=C(O)CC(c2ccccc2)CC1=O (centres undefined)	–	–	·	–	–	?
O=C(COc1ccccc1)NCC(c1ccco1)N1CCN(c2ccccc2F)CC1 (centres undefined)	–	–	1.8µM	–	–	?
COCCNc1nc(-c2ccccc2F)c2sc(-c3ccccc3)cc2n1	·	–	32µM	–	–	?
Cc1noc(C)c1CSCC(=O)Nc1cc(Cl)ccc1N1CCCCC1	–	–	25.1µM	–	–	11.2µM
Cc1ccc(-n2ncc3c(NCCCOC(C)C)ncnc32)c(C)c1	–	–	–	–	–	2.51µM
O=C(NCc1ccccc1F)c1ccc(-c2ccccc2)cc1	·	·	·	·	–	·
O=C(CCc1nc2ccccc2c(=O)[nH]1)Nc1ccc(F)cc1	–	–	–	–	–	–
CC1CC(C)CN(c2oc(Cc3ccccc3)nc2C#N)C1 (centres undefined)	–	–	–	–	–	11µM
CCOC(=O)N1CCN(C(=O)c2ccccc2N(C)S(C)(=O)=O)CC1	–	–	–	–	–	–
CC(=O)N(CCCN(C)C)CCC(C)CCC=C(C)C (centres undefined)	–	–	–	–	–	4µM
CC1CCCCN1c1cc2c(cc1F)c(=O)c(S(=O)(=O)c1ccccc1)cn2Cc1ccccc1 (centres undefined)	·	·	15.8µM	–	–	–
N#Cc1c2c(c(NCCCN3CCOCC3)n3c1nc1ccccc13)CCC2	–	–	32µM	–	–	–
CCN(CC)CCN(C(=O)c1ccc2c(c1)OCCO2)c1nc2c(Cl)cccc2s1	–	–	–	?	–	?
COc1cccc(C2(C)NC(=O)N(CC(=O)c3cc(C)n(C4CC4)c3C)C2=O)c1 (centres undefined)	–	–	–	–	–	–
CCOC(=O)Cn1c(=NC(=O)c2sc3ccccc3c2Cl)sc2cc(S(N)(=O)=O)ccc21	–	–	?	–	–	–
COc1cccc(C(O)c2nc(/C=C/c3ccc(C(F)(F)F)cc3)cs2)c1 (centres undefined)	·	–	28µM	–	–	?
CC(=O)Nc1ccc(NC(=O)CSC2=NS(=O)(=O)c3cc(F)ccc3N2)cc1	–	–	·	–	–	–
CN1CCC(N(C)C(=O)c2ccc(Cl)c(S(=O)(=O)N(C)c3ccc(Cl)cc3)c2)CC1	–	–	–	–	–	11µM
N#CC1=C(SCc2ccccc2)NC(=O)CC1c1ccc(O)cc1 (centres undefined)	–	–	–	–	–	–
CCN(CC)CCNC(=O)c1ccc(NC(=O)c2cn(-c3ccc(F)cc3)nc2-c2cccc(OC)c2)cc1	–	–	·	?	–	8.9µM
SMILES	p53 reactivation	GLP-1R agonist	ClpP mod	GLP1R cytotox	LDHA block	GLP1R inv ag
O=C(CN1CCCCCC1)Nc1cc([N+](=O)[O-])ccc1Cl	–	–	·	–	–	–
CCOC(=O)c1cc2c(=O)n3ccccc3nc2n(CCOC)c1=NC(=O)c1ccncc1	–	–	12.6µM	–	–	–
c1ccc2c(c1)[nH]c1c(N3CCC4(CC3)OCCO4)ncnc12	–	–	28µM	–	–	–
Cc1ccc(C(=O)Nc2ccc(S(=O)(=O)O)c3cc(S(=O)(=O)O)cc(S(=O)(=O)O)c23)cc1NC(=O)c1cccc(NC(=O)Nc2cccc(C(=O)Nc3cc(C(=O)Nc4ccc(S(=O)(=O)O)c5cc(S(=O)(=O)O)cc(S(=O)(=O)O)c45)ccc3C)c2)c1	·	–	–	·	-93.6	·
CCN1CCN(CCNC(=O)c2ccc(CS(=O)(=O)c3c(Cl)cccc3Cl)o2)CC1	–	–	–	–	–	–
COc1ccc(NC(=O)c2sccc2-n2cccc2)cc1	–	–	–	–	–	?
COc1ccc(O)c(-c2c(-c3ccc(Cl)cc3)n[nH]c2C)c1	–	–	–	–	–	10µM
Cc1ccccc1NC(=O)CSc1nc2ccccc2c2nc(CCn3c(C)nc4ccccc43)nn12	·	·	–	–	–	–
COC(=O)c1cc(OC)c(OC)cc1NC(=O)CN1CCOCC1	–	–	–	–	–	–
Cc1ccc(Nc2ncc(C(=O)N3CCN(c4ccc(F)cc4)CC3)c3ccccc23)cc1Cl	·	–	–	–	–	2.8µM
Cc1cc(N)c2cc(NC(=O)/C=C/c3ccccc3Cl)ccc2n1	–	–	–	–	–	11µM
Cc1ccc(CNc2oc(-c3ccco3)nc2C#N)cc1	–	–	15.8µM	–[1.53 µM]	–	–
O=C(Nc1cccc(Cl)c1)N1CCN2C(=O)c3ccccc3C12c1ccccc1 (centres undefined)	–	–	16µM	?	–	8.9µM
COc1ccc2[nH]c(=O)c(CN(CCCN3CCOCC3)C(=O)NCc3ccccc3)cc2c1	–	–	15.8µM	–	–	–
O=C(O)C1C2C=CC(O2)C1C(=O)NCc1ccc2c(c1)OCO2 (centres undefined)	–	–	–	–	–	–
CN(CCO)c1nc2c(c(=O)n(Cc3ccccc3F)c(=O)n2C)n1C	·	·	·	·	–	·
Cc1ccc(C)c(OCCC(=O)OCC(=O)Nc2cc(S(=O)(=O)N3CCCCC3)ccc2C)c1	–	–	–	–	–	?
COc1ccccc1C(=O)N/N=C(\C)c1ccc(NC(=O)C2CC2)cc1	–	–	28.2µM	–	–	–
CC(=O)O[C@H](COc1c2ccoc2cc2oc(=O)ccc12)C(C)(C)O	–	–	–	–	–	–
Cc1ccc(C)c(OCCCOc2ccccc2/C=N/NC(=O)c2cccc(Cl)c2)c1	·	·	·	·	–	·
CCOc1ccc(NS(=O)(=O)c2cccc(C(=O)N3CCN(C/C=C/c4ccccc4)CC3)c2)cc1	·	–	–	–	–	10µM
c1ccc2sc(Sc3ncnc4sccc34)nc2c1	?	–	·	–	–	?
COc1ccc(CCN2C(=O)C3C4C=CC(C3C2=O)C2C(=O)N(CCc3ccc(OC)c(OC)c3)C(=O)C42)cc1OC (centres undefined)	–	–	1.8µM	–	–	–
Cc1ccc(S(=O)(=O)N(CC(=O)N2CCN(C(=O)c3ccccc3)CC2)Cc2ccco2)cc1	·	·	·	·	–	·
CCOc1ccccc1NC(=O)CCc1nc(-c2ccc(C)n(CC)c2=O)no1	·	·	·	·	–	·
